Here are results for eight compounds from PubChem BioAssay.

The source made the active and inactive calls.

Experiment [1] in a line: optical density shifts of acrAB sulA E. coli – strain DRC41, OD650, 48 h, E. coli filamentation inducer project, primary screen (AID 1152).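 Also: E. coli MC1000 strain DRC41 lacking acrAB efflux pump and sulA.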 The following applies: higher = more signal, called active from +8 up or from −8 down.
Experiment [2] is described as follows: probe aLefty1 binding on compound microarray – biochemical, small-molecule microarray, 635/667 nm fluorescence, primary screen (AID 1153).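 Also: score merges spot fluorescence with signal-to-noise ratio from the scanned slide images.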 Conditions: higher = more signal.
Experiment [3] in a line: plasmodial surface anion channel blockers, osmotic lysis – cell-based, P. falciparum Indochina, OD700, 1 h, primary screen (AID 1154). Conditions: P. falciparum Indochina infected RBC osmotic lysis, higher = more signal, called active from +8 up or from −8 down.
The nature of experiment [4]: plasmodial surface anion channel blockers, osmotic lysis – cell-based, P. falciparum Indochina, OD700, 2 h, primary screen (AID 1155).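 Also: lysis reports solute entry through the parasite surface anion channel PSAC.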 Conditions: P. falciparum Indochina infected erythrocytes, higher = more signal, called active from +8 up or from −8 down.
Experiment [5] is described as follows: changes in parasitized red cell lysis, either direction – P. falciparum Indochina, OD700, 3 h, PSAC antagonist project, primary screen (AID 1156). The following applies: P. falciparum-infected erythrocytes, osmotic lysis, higher = more signal, called active from +8 up or from −8 down.
Experiment [6] is described as follows: plasmodial surface anion channel blockers, osmotic lysis – cell-based, P. falciparum Indochina, OD700, 18 h, primary screen (AID 1157). Conditions: P. falciparum Indochina infected erythrocytes, osmotic lysis OD700, 18 h; higher = more signal, called active from +8 up or from −8 down.
A short description of experiment [7]: S6 kinase pathway phospho-S6 level changes – cell-based, A549, cytoblot, luminescence, serum-stimulated, primary screen (AID 1158).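 Also: serum-stimulated A549 lung adenocarcinoma cells; signal is phosphorylated S6 detected by cytoblot immunostaining with HRP secondary.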 Conditions: 5 h, higher = more signal.
The target in experiment [8] is NADPH oxidase 2 (Homo sapiens) (UniProt P04839). Briefly: compounds shifting NOX2 Amplex Red fluorescence – cell-based, HEK293-NOX2, PMA-stimulated, NOX inhibitor project, primary screen (AID 1159). Also: test concentration not given here. The following applies: 45 min, higher = more signal, called active from +8 up or from −8 down.
Sequence of NADPH oxidase 2 (Homo sapiens) (P04839 whole entry, looked up): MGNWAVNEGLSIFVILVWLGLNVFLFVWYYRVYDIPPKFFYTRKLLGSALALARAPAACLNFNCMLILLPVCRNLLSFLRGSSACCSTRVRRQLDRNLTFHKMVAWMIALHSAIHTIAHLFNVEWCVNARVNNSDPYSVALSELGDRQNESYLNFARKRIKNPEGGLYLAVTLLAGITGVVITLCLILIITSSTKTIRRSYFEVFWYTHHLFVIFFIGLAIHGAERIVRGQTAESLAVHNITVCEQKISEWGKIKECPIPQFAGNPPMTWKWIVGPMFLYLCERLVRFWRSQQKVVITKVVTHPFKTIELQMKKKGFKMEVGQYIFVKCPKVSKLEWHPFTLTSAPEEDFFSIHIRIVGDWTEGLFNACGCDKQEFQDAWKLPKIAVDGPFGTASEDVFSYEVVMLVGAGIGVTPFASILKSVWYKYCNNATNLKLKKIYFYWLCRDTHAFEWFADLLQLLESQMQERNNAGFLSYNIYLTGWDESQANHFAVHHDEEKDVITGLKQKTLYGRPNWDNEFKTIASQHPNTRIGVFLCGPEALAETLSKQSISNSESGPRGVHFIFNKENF
Experiment [9] has as its target NADPH oxidase 4 (Homo sapiens) (UniProt Q9NPH5). The experiment in a line: compounds shifting NOX4 Amplex Red fluorescence – cell-based, HEK293-NOX4, tetracycline-induced, NOX inhibitor project, primary screen (AID 1160). Conditions: HEK293-NOX4, Amplex Red H2O2 fluorescence, 45 min; higher = more signal, called active from +8 up or from −8 down.
Experiment [10] deals with NADPH oxidase 5 (Homo sapiens) (UniProt Q96PH1). Briefly: compounds shifting NOX5 Amplex Red fluorescence – cell-based, HEK293-NOX5, NOX inhibitor project, primary screen (AID 1161). The following applies: HEK293-NOX5, ionomycin, 45 min, higher = more signal.
Sequence of NADPH oxidase 5 (Homo sapiens) (Q96PH1 whole entry, looked up): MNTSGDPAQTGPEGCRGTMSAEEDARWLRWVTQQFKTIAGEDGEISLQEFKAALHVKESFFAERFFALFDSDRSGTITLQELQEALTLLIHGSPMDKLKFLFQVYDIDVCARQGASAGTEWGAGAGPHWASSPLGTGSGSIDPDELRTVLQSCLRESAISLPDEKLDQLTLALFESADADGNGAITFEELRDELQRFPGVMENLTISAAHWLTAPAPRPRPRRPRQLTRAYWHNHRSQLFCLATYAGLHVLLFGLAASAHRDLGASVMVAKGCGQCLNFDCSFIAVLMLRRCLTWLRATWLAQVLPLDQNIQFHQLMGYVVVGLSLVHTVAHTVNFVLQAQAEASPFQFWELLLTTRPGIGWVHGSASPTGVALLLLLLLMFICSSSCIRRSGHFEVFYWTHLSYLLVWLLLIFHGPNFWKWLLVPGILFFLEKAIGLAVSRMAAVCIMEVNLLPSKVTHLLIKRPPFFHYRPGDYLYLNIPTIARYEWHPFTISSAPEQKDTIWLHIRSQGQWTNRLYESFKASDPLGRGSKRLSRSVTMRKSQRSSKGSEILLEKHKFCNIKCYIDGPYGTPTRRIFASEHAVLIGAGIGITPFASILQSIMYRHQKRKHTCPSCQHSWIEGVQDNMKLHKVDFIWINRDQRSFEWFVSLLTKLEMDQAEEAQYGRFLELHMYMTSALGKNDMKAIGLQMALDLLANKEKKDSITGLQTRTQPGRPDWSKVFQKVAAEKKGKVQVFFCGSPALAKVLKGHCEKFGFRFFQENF
Experiment [11] in a line: compound effects on lung adenocarcinoma cell viability – A549, calcein-AM fluorescence, 48 h, basal, profiling panel (AID 1162). Also: test concentration not given here. The following applies: higher = more signal.
Experiment [12] is described as follows: compound effects on differentiated 3T3-L1 adipocyte viability – cell-based, 3T3-L1 adipocytes, calcein-AM fluorescence, 48 h, basal, profiling panel (AID 1163). Also: test concentration not given here. Conditions: 3T3-L1 adipocytes viability, higher = more signal.
Experiment [13] is described as follows: compound effects on hepatocellular carcinoma cell viability – HepG2, calcein-AM fluorescence, 48 h, basal, profiling panel (AID 1164). Also: test concentration not given here. The following applies: higher = more signal.
A short description of experiment [14]: compound effects on multiple myeloma cell viability – MM1S, calcein-AM fluorescence, 48 h, basal, profiling panel (AID 1165). Also: test concentration not given here. Conditions: higher = more signal.
Experiment [15] in a line: calcein-AM signal in unstimulated myeloma cells – cell-based, calcein-AM fluorescence, 48 h, PK04 Diversity Set, profiling panel (AID 1166).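 Also: cells grown under basal conditions without added stimulus; test concentration not given here.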 The following applies: RPMI8226 myeloma viability, higher = more signal.
Experiment [16] is described as follows: JC-1 mitochondrial signal, unstimulated HepG2 cells – cell-based, JC-1 fluorescence, 24 h, 100 nL compound, profiling panel (AID 1167). Also: test concentration not given here. The following applies: HepG2 mitochondrial potential, higher = more signal.
Experiment [17] can be described thus: JC-1 mitochondrial signal, unstimulated adipocytes – cell-based, JC-1 fluorescence, 3T3-L1 adipocytes, 24 h, 100 nL compound, profiling panel (AID 1168). Also: test concentration not given here. Conditions: JC-1 mitochondrial fluorescence, higher = more signal, called active from +8 up or from −8 down.
Experiment [18] can be described thus: JC-1 mitochondrial signal, unstimulated myeloma cells – cell-based, JC-1 fluorescence, RPMI8226, 24 h, 100 nL compound, profiling panel (AID 1169). Also: test concentration not given here. Conditions: JC-1 mitochondrial potential fluorescence, higher = more signal.
A short description of experiment [19]: JC-1 mitochondrial signal, unstimulated MM1S myeloma – cell-based, JC-1 fluorescence, 24 h, 100 nL compound, profiling panel (AID 1170). Also: test concentration not given here. Conditions: MM1S mitochondrial potential, higher = more signal.
Experiment [20] is described as follows: resazurin metabolic signal in A549 cells – cell-based, resazurin fluorescence, 24 h, PK04 Diversity Set, profiling panel (AID 1171). Also: test concentration not given here. The following applies: A549 viability, higher = more signal, called active from +8 up or from −8 down.

Sequence of NADPH oxidase 4 (Homo sapiens) (Q9NPH5 whole entry, looked up): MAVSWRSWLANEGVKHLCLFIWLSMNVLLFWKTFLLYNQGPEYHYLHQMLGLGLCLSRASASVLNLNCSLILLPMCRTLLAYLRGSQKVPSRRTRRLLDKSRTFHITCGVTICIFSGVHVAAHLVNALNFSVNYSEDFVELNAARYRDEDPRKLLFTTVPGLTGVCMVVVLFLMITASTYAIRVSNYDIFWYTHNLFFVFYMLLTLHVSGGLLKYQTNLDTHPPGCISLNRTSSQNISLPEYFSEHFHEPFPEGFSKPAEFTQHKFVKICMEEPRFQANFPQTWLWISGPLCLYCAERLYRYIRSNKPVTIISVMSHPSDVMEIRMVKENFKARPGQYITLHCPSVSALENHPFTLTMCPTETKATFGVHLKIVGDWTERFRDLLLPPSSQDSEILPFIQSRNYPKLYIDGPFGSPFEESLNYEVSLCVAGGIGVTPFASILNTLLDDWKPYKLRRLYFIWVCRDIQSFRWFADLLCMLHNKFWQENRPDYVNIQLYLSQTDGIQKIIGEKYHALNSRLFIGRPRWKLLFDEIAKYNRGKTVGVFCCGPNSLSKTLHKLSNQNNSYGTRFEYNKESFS

`CCCc1cccc(=O)o1`: the z-score was -0.228 (inactive) in experiment [1]; 0.342 (inactive) in experiment [3]; -0.831 (inactive) in experiment [4]; -0.832 (inactive) in experiment [5]; -1.23 (inactive) in experiment [6]; 0.274 in [7]. In addition, the z-score in [8] was 0.685 (inactive); in experiment [9], -0.173 (inactive); in [10] it was 0.173; in [11], -0.996; in [12], 0.369; in [13] it was -0.133. The z-score in experiment [14] is 0.25; in [15] it was -0.316; in experiment [16] it was -0.147; in [17] it was 0.72 (inactive); in [18], -0.417; in [19], -0.773. Moreover, the z-score in experiment [20] is 0.366 (inactive). The compound also showed a composite z-score in experiment [2] of 0.042.

Turning to `COc1cc2c(cc1OC)CN(C(=O)[C@H]1[C@@H]3C(=O)O[C@@H](c4ccccc4)[C@@H](c4ccccc4)N3[C@@H](c3ccc(OCCO)cc3)[C@]13C(=O)Nc1ccc(C#CCCO)cc13)CC2`, the z-score in experiment [1] is 0.0836 (inactive); in experiment [3], 2.66 (inactive); in experiment [4], 1.8 (inactive); in experiment [5], 0.796 (inactive); in experiment [6], 0.802 (inactive); in experiment [7], 0.142. Moreover, the z-score is 1.46 (inactive) in experiment [8]; 0.798 (inactive) in experiment [9]; 1.66 in experiment [10]; 0.269 in [11]; -0.16 in experiment [12]; -0.142 in experiment [13]. The z-score in experiment [14] is -0.0509; in experiment [15] it was 0.77; in [16] it was -1.21; in [17], 0.764 (inactive); in experiment [18] it was -0.453; in experiment [19], -1.07. For the same compound, the z-score in experiment [20] was 0.604 (inactive). This compound also came in with a composite z-score in [2] of 0.433.

With `CC=CC(O)C1C=CC2C(=O)N(c3ccccc3)C(=O)C2N1Nc1ccccc1` (stereo not given), the z-score in experiment [1] was 0.509 (inactive); in experiment [3], 5.52 (inactive); in experiment [4], 1.17 (inactive); in experiment [5], 0.419 (inactive); in [6] it was 1.17 (inactive); in [7] it was -0.959. Further, the z-score is 0.209 (inactive) in experiment [8]; -4.28 (inactive) in experiment [9]; -2.42 in [10]; 1.04 in [11]; -0.511 in [12]; 1.05 in experiment [13]. Moreover, the z-score in experiment [14] is 0.214; in experiment [15], -0.279; in [16], -0.222; in experiment [17] it was 0.243 (inactive); in [18], -0.866; in experiment [19] it was -0.749. In experiment [20], the z-score is 0.0599 (inactive). Also, in experiment [2], the composite z-score stood at 0.135.

Take `COC(=O)Cn1c(C(=O)N2CCCC2)cc2c1C[C@H]1CN(C(=O)c3ccccc3)[C@@](Cc3ccc(F)cc3)(C(=O)OC)[C@@H]21`: the z-score in [1] is -0.246 (inactive); in experiment [3] it was 1.32 (inactive); in [4], -0.428 (inactive); in experiment [5], -0.865 (inactive); in [6] it was -1.71 (inactive); in [7], 3.59. In addition, the z-score in experiment [8] is 0.215 (inactive); in experiment [9] it was 1.31 (inactive); in experiment [10] it was -1.46; in [11], 1.13; in experiment [12], 0.0791; in experiment [13], 0.476. The z-score is -0.297 in experiment [14]; 0.63 in [15]; 0.669 in experiment [16]; -1.47 (inactive) in [17]; -0.135 in [18]; -1.68 in [19]. For the same compound, the z-score in experiment [20] is -0.581 (inactive). Besides, in experiment [2], the composite z-score was -0.041.

In the case of `COC(=O)[C@@]1(Cc2ccc(OC)cc2)[C@H]2c3cc(C(=O)N(C)C)n(Cc4nc5ccccc5[nH]4)c3C[C@H]2CN1C(=O)c1ccccc1`, the z-score was -2.02 (inactive) in [1]; 2.03 (inactive) in experiment [3]; 0.724 (inactive) in experiment [4]; 0.482 (inactive) in experiment [5]; 1.25 (inactive) in [6]; 0.123 in experiment [7]. The z-score in [8] is 0.576 (inactive); in experiment [9], 1.85 (inactive); in experiment [10] it was 2.4; in experiment [11], -2.46; in experiment [12] it was -0.529; in experiment [13], -1.79. The z-score was -1.37 in experiment [14]; -3.86 in [15]; 2.13 in [16]; -1.24 (inactive) in [17]; -0.737 in [18]; -1.49 in experiment [19]. Moreover, the z-score in [20] was -0.88 (inactive). For the same compound, in experiment [2], the composite z-score was determined as 0.905.

With `O=C1OCCC=C[C@H]2OC34C=CCN(c5ccc(Cl)cc5)C(=O)[C@H]3N(CCCCCO)C(=O)[C@@H]4C12` (stereo not given in full), the z-score in [1] is 1.81 (inactive); in [3], 2.21 (inactive); in [4], 0.355 (inactive); in experiment [5] it was 1.63 (inactive); in experiment [6], 0.795 (inactive); in [7], 0.0411. The z-score in [8] is 1.69 (inactive); in [9], 0.747 (inactive); in experiment [10], 2.35; in experiment [11] it was 0.657; in experiment [12] it was 0.0279; in [13], 1.11. Further, the z-score in experiment [14] is 1.54; in [15], -0.579; in [16], 0.989; in [17], 1.14 (inactive); in [18], 0.211; in experiment [19], 0.0628. Also, the z-score in [20] was 1.03 (inactive). The compound further gave a composite z-score in experiment [2] of 0.211.

`CCOC(=O)C[C@H]1[C@H](OC(=O)c2ccccc2-c2ccccc2)[C@@H](NC(=O)c2ccc3ccccc3n2)c2cc(OCCCO)ccc2N1C(=O)c1ccc2ccccc2n1`: the z-score was 1.17 (inactive) in [1]; 3.67 (inactive) in [3]; -0.774 (inactive) in [4]; -1.88 (inactive) in [5]; -2.15 (inactive) in experiment [6]; 0.112 in experiment [7]. The z-score in [8] was 1.18 (inactive); in [9], 1.07 (inactive); in experiment [10], 2.5; in experiment [11] it was 0.923; in experiment [12], 1.65; in experiment [13], 0.877. Further, the z-score in experiment [14] was 0.497; in [15] it was -0.237; in experiment [16] it was 2.39; in experiment [17], 0.309 (inactive); in experiment [18], 0.356; in [19] it was -0.845. Also, the z-score in experiment [20] is 0.545 (inactive). Further, the composite z-score in experiment [2] is -0.0747.

As to `COc1ccc([Si](C)(C)[C@H]2[C@H](CC(=O)N3Cc4ccccc4C[C@H]3CO)O[C@@]3(C(=O)N(Cc4cccc(N5CCCCC5=O)c4)c4ccccc43)[C@@H]2C)cc1`, the z-score in experiment [1] is -0.431 (inactive); in [3], 3.41 (inactive); in experiment [4], 0.966 (inactive); in experiment [5], 0.357 (inactive); in experiment [6] it was 0.549 (inactive); in [7], 1.83. The z-score in experiment [8] is -0.508 (inactive); in experiment [9], 0.916 (inactive); in experiment [10], -0.169; in experiment [11], -0.463; in [12] it was 0.785; in experiment [13], -0.229. The z-score was -1.87 in [14]; -3.08 in [15]; -0.189 in experiment [16]; -0.198 (inactive) in experiment [17]; -1.07 in [18]; -1.46 in [19]. In addition, in experiment [20], the z-score was -0.646 (inactive). The same compound yielded a composite z-score in [2] of 0.0391.
